From PubChem BioAssay AID841 (Emory University Molecular Libraries Screening Center, 2007) come the findings set out here.

Out of some 140,000 compounds screened, about 2,100 (1.5%) were called active. Cut-off read from the data, not from the text of the source: active = protection mostly above about 24% (no sharp cut-off); inactive = mostly below about 26%. The full list was thinned out, with actives kept by preference.

The experiment can be described thus: compounds protecting cells from measles virus cytopathic effect, primary screen, measles RdRp inhibitor project, single point, MLSMR library, absorbance (AID 841). The settings on record: Measles virus-infected cells, CPE protection, at 4 µM, stronger effect = higher value.
As for `COc1ccc(-c2csc(NC(=O)COC(=O)c3ccc(Br)o3)n2)cc1`, the protection (pct of control) was 7.27% (inactive).

With `COc1ccccc1Oc1ccc(N/C=C2/CCCC2=O)cc1`, the protection (pct of control) was 24.8% (inactive). Regarding `CC(=O)COc1ccc2c(-c3ccccc3)cc(=O)oc2c1`, the protection (pct of control) was 68.7% (active). As for `Nc1nc(NC(=O)/C=C/c2ccccc2)nn1-c1ccccc1`, the protection (pct of control) is 3.85% (inactive). The result for `COC(=O)c1ccc(NC(=O)CSc2nnc(Cc3cccn3C)n2-c2ccc(F)cc2)cc1` reads 43.4% (active). For `COc1cc(/C=C(/NC(=O)c2ccc(Cl)cc2Cl)C(=O)O)cc(OC)c1OC` the value was 8.92% (inactive); for `Cc1ccc(S(=O)(=O)N(NC2=NS(=O)(=O)c3ccccc32)C(=O)c2ccccc2)cc1`, 7.51% (inactive); for `COC(=O)Cc1ccc(N(Cc2ccccc2F)S(=O)(=O)c2ccc(Br)cc2)cc1`, 18.5% (inactive).

Consider `O=C(NC(CC(=O)N1CCN(c2ccccc2)CC1)c1ccccc1)c1ccccc1Cl` (centres undefined), for which the protection (pct of control) was 5.39% (inactive). The result for `CSc1ccc(/C=C/C(=O)NC23CC4CC(CC(C4)C2)C3)cc1` reads 2.59% (inactive); that for `CCOC(=O)c1c(C)nc(-c2ccccc2)nc1NC(=O)C(C)C`, 92.6% (active).

Regarding `CC(=C1C(=O)c2ccccc2C1=O)N1CCN(c2ccccn2)CC1`, the protection (pct of control) was 4% (inactive). The result for `CCOC(=O)c1c(-c2ccccc2)csc1NC(=S)NC(=O)c1ccccc1` reads 9.01% (inactive). For `COc1ccccc1NC(=O)CSc1nnc(Cc2cccn2C)n1-c1ccc(F)cc1` the value was 15.6% (inactive); for `Cc1cccc(CSc2nnc(Cn3c(=O)sc4ccccc43)n2C)c1`, 11.3% (inactive). The result for `Cc1ccc(C(=O)NCC2CCCO2)o1` (centres undefined) reads 45.6% (active); that for `CCCCC(=O)Nc1ccc2c(c1)OCCO2`, 11% (inactive).

As to `NC(=O)CCC(NS(=O)(=O)c1ccc(Cl)cc1)C(=O)NCc1ccccc1Cl` (centres undefined), the protection (pct of control) was 5.12% (inactive). For the compound `Cn1nccc1CNC(=O)c1ccnn1C`, the protection (pct of control) was 24.5% (inactive). `O=C(CNC(=O)C(c1ccccc1)c1ccccc1)N/N=C\c1ccc2c(c1)OCO2`: the protection (pct of control) is 17.5% (inactive). The result for `O=C(Nc1ccn(Cc2ccccc2)n1)c1n[nH]c([N+](=O)[O-])c1Cl` reads 4.93% (inactive); that for `CC(C)NC(=S)N1CCN(S(C)(=O)=O)CC1`, 39.7% (inactive); that for `CCOc1cc(C2C(C(=O)OC)=CN(C3CCCC3)C=C2C(=O)OC)cc(Br)c1O`, 8.51% (inactive). The result for `CC(=O)Cc1nsc(NC(=O)c2csc3c2CCCC3)n1` reads 2.51% (inactive). The result for `Cc1ccc(NC(=O)c2sc3nc(N)c(C#N)cc3c2N)cc1` reads 74.1% (active); that for `CCOc1ccc2nc(C(=O)N3CCCC(C)C3)sc2c1` (centres undefined), 14.9% (inactive); that for `Cc1ccc(S(=O)(=O)N2CCOCC2)cc1C(=O)NC(=S)N(Cc1ccccc1)C(C)C`, 21.7% (inactive). Consider `Cc1ccc(-c2cc(C(=O)N/N=C/C=C/c3ccccc3)n[nH]2)o1`, for which the protection (pct of control) is 25.7% (inactive). Consider `O=C(NCC1CCCO1)c1ccc2ccccc2n1` (centres undefined), for which the protection (pct of control) is 9.11% (inactive). The result for `COc1ccc(CNC(=O)CN(Cc2ccc(Cl)cc2)S(C)(=O)=O)cc1` reads 24.2% (inactive); that for `COc1ccc(CCNC(=O)C2CCN(c3nn4c(=O)cc(C)nc4s3)CC2)cc1OC`, 0.06% (inactive). For `CC(C)(C)c1ccc(NC(=O)COC(=O)CCc2nc3ccccc3c(=O)[nH]2)cc1`, the protection (pct of control) is 4.79% (inactive).

On to `CCCCN1C(=O)CCC(C(=O)O)C1c1ccc(OC)cc1` (centres undefined), for which the protection (pct of control) was 18.6% (inactive).

Take `CCOc1cc(C(=O)Nc2ncccn2)cc(OCC)c1OCC`: the protection (pct of control) was 2.67% (inactive).

`CCC1S/C(=N/N=C/c2ccco2)NC1=O` (centres undefined): the protection (pct of control) is 7.36% (inactive). As for `COc1ccccc1Nc1ncnc2c1oc1ccccc12`, the protection (pct of control) is 44.3% (active). For `O=C(CN1C(=O)/C(=C\c2ccccc2F)SC1=S)Nc1nc2ccccc2s1` the value was 6.1% (inactive). The result for `COc1cc2c(cc1/C=C1/NC(=O)N(c3ccccc3)C1=O)OCO2` reads 22.7% (inactive); that for `Cc1nc2cc(NC(=O)CSc3nc4c(C)cccc4cc3C#N)ccc2s1`, 7.78% (inactive). The result for `COc1ccc(C(=O)N(Cc2ccc(N(C)C)cc2)C2CCS(=O)(=O)C2)cc1` (centres undefined) reads 1.51% (inactive); that for `CC1(C)CC(=O)C(C=NCCC2=CCCCC2)=C(O)C1`, 36.1% (active).

Consider `Cc1ccc(N/C=C/C(=O)c2ccccc2)cc1C`, for which the protection (pct of control) was 11.4% (inactive). For `CCC(=O)Nc1c(S(=O)(=O)c2ccccc2)c2nc3ccccc3nc2n1Cc1ccccc1` the value was 8.35% (inactive); for `CCOC(=O)c1c(-c2ccc(C)cc2C)csc1NC(=O)CSc1nnnn1C`, 37% (active). For `Cc1cc([N+](=O)[O-])c(-c2ccc(/C=N/n3cnnc3)o2)cc1Cl` the value was 33.8% (inactive). Turning to `CCCCCOC(=O)NCCOC(=O)Nc1ccc(C(=O)OCC)cc1`, the protection (pct of control) is 3.01% (inactive).

For the compound `O=C(Cn1c(=O)n(Cc2ccco2)c(=O)c2ccccc21)NCC1CCCO1` (centres undefined), the protection (pct of control) is 42.5% (active). On to `O=C1CCCC2=C1C(c1ccccc1)n1c(s/c(=C/c3cccc(F)c3)c1=O)=N2` (centres undefined), for which the protection (pct of control) is 48.1% (active). For `CCc1c(C)sc(NC(=O)/C=C/c2ccc3c(c2)OCO3)c1C(=O)OC` the value was 3.56% (inactive); for `Cc1ccc(NC(=O)CSCC(=O)NC2CCCCC2)cc1`, 36.4% (inactive). The result for `COc1ccc(C(=O)ON=C2c3ccccc3-c3ccccc32)cc1OC` reads 9.81% (inactive). For `Cc1cc(C)c(S(=O)(=O)N2C=CC(C(F)(F)F)=NCC2)c(C)c1` the value was 30.8% (active).

For the compound `O=C(CS(=O)(=O)Cc1ccccc1)Nc1cccnc1`, the protection (pct of control) was 20.4% (inactive). For `O=C(COc1ccccc1)NCc1ccc2c(c1)OCO2` the value was 17.1% (inactive); for `O=C(/C=C/c1ccc(F)cc1)Nc1cccc(S(=O)(=O)Nc2cccc(C(F)(F)F)c2)c1`, 9.17% (inactive). The result for `Cc1ccccc1C1=NC(C(F)(F)F)(C(F)(F)F)c2c(n(-c3ccc(F)cc3)c(=O)[nH]c2=O)N1` reads 14.5% (inactive); that for `CCOc1ccc(Nc2nc(Cc3nnc(SCC(=O)c4ccc(C)cc4)o3)cs2)cc1`, 31.3% (active); that for `CCOC(=O)N1CCN(CC(=O)c2c(C)[nH]c3ccccc23)CC1`, 5.34% (inactive). The result for `COc1cc(/C=N/O)ccc1OCc1ccc([N+](=O)[O-])cc1` reads 30% (inactive); that for `O=S(=O)(c1ccc(F)cc1)N1CCN(C(=S)NCc2ccco2)CC1`, 18.5% (inactive). For the compound `CC1(C)C=C2[C@H]3CC[C@@H]4[C@@]5(C)CCC(=O)C(C)(C)[C@@H]5CC[C@@]4(C)[C@]3(C)CC[C@@]2(C(=O)O)CC1`, the protection (pct of control) was 44.7% (active).

For the compound `CC(Oc1ccccc1F)C(=O)NN` (centres undefined), the protection (pct of control) is 17.6% (inactive). For `Cc1ccccc1C(CC(=O)c1cccs1)C(C#N)C#N` (centres undefined) the value was 1.36% (inactive); for `CN(C)c1ccc(/C=N/NC(=O)c2ccc(Cn3cc(Br)cn3)o2)cc1`, 28.3% (active).
